{"source": "PubChem BioAssay AID504467", "about": "(National Center for Advancing Translational Sciences (NCATS), 2011)", "note": "Screen size: about 330,000 compounds; about 7,700 (2.3%) were called active. Entries that show only a call come without a potency. Roughly 26% stayed inconclusive and do not appear here. The call rests on the fitted dose curve; in most records, active means well fitted inhibition curve with a large enough effect; inconclusive means small, poorly fitted or top-dose-only effect, or effect the other way; inactive means flat fitted curve, though single readings scatter. The full list was thinned out, with actives kept by preference. Potency means the concentration at half of the fitted maximal effect."}
{"test": "qHTS screen for small molecules that inhibit ELG1-dependent DNA repair in human embryonic kidney (HEK293T) cells expressing luciferase-tagged ELG1; further: nearly all actives have a fitted effect of over 55% in size", "conditions": "HEK293T ELG1-luciferase reporter, luminescence, 16 h, DNA damage induced by 5-fluorouridine; series mostly up to 46.1 µM", "method_in_brief": "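DMSO vehicle served as the neutral condition. Each well held 2,000 cells given 5-fluorouridine plus compound; after 16 hr at 37 °C/5% CO2, ONE-Glo was added and luciferase measured 30 min later.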"}
{"smiles": "O=C1[C@H]2[C@@H](c3ccc(Cl)cc3)N3C(=O)N(c4cccc(F)c4)C(=O)[C@@]3(Cc3ccccc3)[C@H]2C(=O)N1C1CCCCC1", "Potency": "inactive"}
{"smiles": "COc1cc(NC(=O)c2cc([N+](=O)[O-])ccc2Br)ccc1NC(=O)c1ccco1", "Potency": "inactive"}
{"smiles": "O=C(c1cn(-c2ccccc2)nc1-c1cccnc1)N1CCCCC1", "Potency": "inactive"}
{"smiles": "Cc1ccc(S(=O)(=O)N2CCN(CC(=O)N/N=C/c3cc([N+](=O)[O-])ccc3Cl)CC2)cc1", "Potency": "inactive"}
{"smiles": "COc1ccc(NC(=S)NC2CCS(=O)(=O)C2)cc1", "note": "(configuration not stated)", "Potency": "inactive"}
{"smiles": "CC(=O)Nc1ccc(C(=O)Nc2cccc(S(=O)(=O)NC3=NCCC3)c2)cc1", "Potency": "inactive"}
{"smiles": "O=C(CC(O)(C(F)(F)F)C(F)(F)F)Nc1ccc(Cl)c(Cl)c1", "Potency": "4.11 µM (active)"}
{"smiles": "O=S(=O)(NC1CCCCC1N1CCN(c2ccccc2F)CC1)c1ccccc1", "note": "(configuration not stated)", "Potency": "inactive"}
{"smiles": "CC(NC(=O)COC(=O)c1ccc2ccccc2n1)c1ccccc1", "note": "(configuration not stated)", "Potency": "inactive"}
{"smiles": "CN1/C(=C\\C(=O)c2oc3ccccc3c2N)C(C)(C)c2ccccc21", "Potency": "13 µM (active)"}
{"smiles": "NS(=O)(=O)c1cccnc1Nc1cccc(Cl)c1", "Potency": "inactive"}
{"smiles": "Cc1noc(C)c1C(=O)OC(C)C(=O)Nc1ccc2c(c1)OCO2", "note": "(configuration not stated)", "Potency": "inactive"}
{"smiles": "O=C(NC1CCCCCC1)C1CCN(C(=O)c2ccc(Cl)cc2)CC1", "Potency": "inactive"}
{"smiles": "COc1ccccc1/C=C1\\SC(=O)N(CCC(=O)N(C)C2CCS(=O)(=O)C2)C1=O", "note": "(configuration not stated)", "Potency": "inactive"}
{"smiles": "Cc1cccc(N(Cc2ccccc2)C(=O)c2ccccc2F)c1", "Potency": "inactive"}
{"smiles": "CCc1c(C)nc2c(-c3ccccc3)c(C)nn2c1Nc1ccc(NC(C)=O)cc1", "Potency": "16.4 µM (active)"}
{"smiles": "CN(CC(=O)Nc1ccc(F)cc1)CC(=O)Nc1ccc(Cl)c(S(=O)(=O)N2CCOCC2)c1", "Potency": "18.3 µM (active)"}
{"smiles": "N#C/C(=C(/O)COc1cccc2ccccc12)c1nc2ccccc2[nH]1", "Potency": "inactive"}
{"smiles": "CC(C)C(NC(=O)c1c(F)cccc1F)C(=O)NNC(=O)c1ccccc1", "note": "(configuration not stated)", "Potency": "inactive"}
{"smiles": "Cc1cc(F)ccc1NC(=S)NCCc1ccccc1", "Potency": "inactive"}
{"smiles": "COCCCNC(=O)CC1C[C@H](C(=O)N2CCCCC2)[C@@]2(CCc3ccccc3)c3[nH]c4ccccc4c3CCN2C1=O", "note": "(some centres not stated)", "Potency": "inactive"}
{"smiles": "Cc1ccc(S(=O)(=O)N2CCCC(C(=O)N3CCN(C)CC3)C2)cc1", "note": "(configuration not stated)", "Potency": "inactive"}
{"smiles": "Cc1sc2ncn(CC(=O)NCCCC(=O)N(C)Cc3ccccc3)c(=O)c2c1C", "Potency": "inactive"}
{"smiles": "CCCOc1ccc(C2=CSC3=NCCN23)cc1Cl", "Potency": "inactive"}
{"smiles": "O=C(Nc1ccc2nc3n(c(=O)c2c1)CCCCC3)c1ccccc1Cl", "Potency": "inactive"}
{"smiles": "C=CCCC(=O)Nc1nc(C)c(-c2csc(Nc3ccc(Cl)cc3)n2)s1", "Potency": "18.4 µM (active)"}
{"smiles": "Cc1cc(NCc2cccnc2)no1", "Potency": "inactive"}
{"smiles": "O=C(c1cccs1)N1CCN(Cc2ccc3c(c2)OCO3)CC1", "Potency": "inactive"}
{"smiles": "O=C(/C=C\\c1cn(-c2ccccc2)nc1-c1cccs1)N1CCOCC1", "Potency": "16.4 µM (active)"}
{"smiles": "C/C(=N/NC(=O)c1ccncc1)c1ccc2c(c1)OCO2", "Potency": "inactive"}
{"smiles": "Cc1nn(-c2ccccc2)c(C)c1NC(=O)COC(=O)c1cc(Cl)ccc1O", "Potency": "inactive"}
{"smiles": "O=C(NC(Cc1c[nH]c2ccccc12)C(=O)N/N=C/c1ccc(Br)cc1)c1cccs1", "note": "(configuration not stated)", "Potency": "23.1 µM (active)"}
{"smiles": "Cc1ccnc(N2CCCC(C(=O)Nc3cc(F)ccc3C)C2)n1", "note": "(configuration not stated)", "Potency": "inactive"}
{"smiles": "COc1ccc(NS(=O)(=O)c2ccc(N3CCOCC3)c(NC(=O)c3ccccc3Br)c2)cc1", "Potency": "inactive"}
{"smiles": "COc1cccc(-n2c(SCC(=O)NC3CCS(=O)(=O)C3)nc3ccccc3c2=O)c1", "note": "(configuration not stated)", "Potency": "inactive"}
{"smiles": "CC1CC(C)CN(CCOc2cccc3ccccc23)C1", "note": "(configuration not stated)", "Potency": "inactive"}
{"smiles": "CCOC(=O)C1=C(CCc2ccccc2)NC(=O)NC1c1ccc2ccccc2c1", "note": "(configuration not stated)", "Potency": "inactive"}
{"smiles": "COc1cccc(NC(=O)CN2CCN(CC(=O)Nc3ccccc3Cl)CC2)c1", "Potency": "inactive"}
{"smiles": "CCCCN1C(=O)C(C)=C(C)C1OCCc1ccc(OC)c(OC)c1", "note": "(configuration not stated)", "Potency": "inactive"}
{"smiles": "COc1ccc(-c2cc(C(=O)NCc3ccco3)no2)cc1OC", "Potency": "inactive"}
{"smiles": "COc1ccc(NC(=O)COC(=O)Cn2c(C)nc3ccccc32)cc1OC", "Potency": "inactive"}
{"smiles": "COc1ccc(-c2ccc(Nc3ccc(S(=O)(=O)N4CCCC4)cc3)nn2)cc1OC", "Potency": "23.1 µM (active)"}
{"smiles": "CN(C)CCNC(=O)Cc1ccc([N+](=O)[O-])cc1", "Potency": "inactive"}
{"smiles": "COc1ccc(CN2C3CCCC2CC(NC(=O)c2cccc(F)c2)C3)cc1", "note": "(configuration not stated)", "Potency": "inactive"}
{"smiles": "O=c1ccc2c(-c3ccccc3S(=O)(=O)O)c3ccc(O)c(O)c3oc-2c1O", "Potency": "35.5 µM (active)"}
{"smiles": "CN1C2CCC1CC(NC(=O)c1ccc([N+](=O)[O-])cc1)C2", "note": "(configuration not stated)", "Potency": "inactive"}
{"smiles": "COc1ccccc1NS(=O)(=O)c1ccc(C)c(C(=O)NNC(=O)c2csc(N3CCOCC3)n2)c1", "Potency": "inactive"}
{"smiles": "COc1ccc(C(=O)Nc2ccccc2C(=O)N2CCN(c3ccccc3)CC2)cc1", "Potency": "inactive"}
{"smiles": "COc1ccc(CC(=O)Nc2c(C(N)=O)oc3ccccc23)cc1", "Potency": "inactive"}
{"smiles": "CCc1noc(C)c1C(=O)Nc1nc2ccc(OC)cc2s1", "Potency": "inactive"}
{"smiles": "COc1cccc(CN(C)CC(O)COC(c2ccccc2)c2ccccc2C)c1", "note": "(configuration not stated)", "Potency": "inactive"}
{"smiles": "COc1ccc2[nH]c(C)c(CCN(Cc3cccs3)C(=S)Nc3ccccc3OC)c2c1", "Potency": "13 µM (active)"}
{"smiles": "CCCc1nc(SCC(=O)N2CCCC2)c2c(=O)n(C)c(=O)n(C)c2n1", "Potency": "inactive"}
{"smiles": "Cc1ccccc1C(=O)N1CCN(c2ccc(NC(=O)c3cccs3)cc2)CC1", "Potency": "9.2 µM (active)"}
{"smiles": "CCOc1ccccc1Nc1nnc(SCC(=O)NCC2CCCO2)s1", "note": "(configuration not stated)", "Potency": "inactive"}
{"smiles": "O=C(CCNC(=O)c1ccccc1Cl)NCc1ccco1", "Potency": "inactive"}
{"smiles": "Clc1cccc(-c2nc3nc4ccccc4nc3n2Cc2ccco2)c1", "Potency": "inactive"}
{"smiles": "CC(C)=CCCC(C)CN1CCC(n2nccc2NC(=O)c2ccccc2)CC1", "note": "(configuration not stated)", "Potency": "inactive"}
{"smiles": "O=C(N/N=C/C=C/c1ccccc1)C1CC1(c1ccccc1)c1ccccc1", "note": "(configuration not stated)", "Potency": "inactive"}
{"smiles": "CC(=O)c1ccc(S(=O)(=O)N2CCN(C(=O)/C=C/c3ccc4ccccc4n3)CC2)cc1", "Potency": "20.6 µM (active)"}
{"smiles": "COc1cc(NC(=O)c2[nH]cnc2C(N)=O)cc(C(=O)Nc2cccc(C(F)(F)F)c2)c1", "Potency": "5.8 µM (active)"}
{"smiles": "O=C(CCC1CCCCC1)Nc1cc(C(F)(F)F)ccc1N1CCOCC1", "Potency": "inactive"}
